Pin1 inh: qHTS Assay to Find Inhibitors of Pin1 | Peptidyl-prolyl cis-trans isomerase NIMA-interacting 1 (Homo sapiens), Q13526 | Potency, µM (top dose mostly 115 µM), for inactives: at the highest dose activity, negative = inhibition, hits mostly inhibitors | hit rate 0.009% among 390,000 | Pin1 FP peptide displacement, HiFluor488, 10 min | AID 504891, 2011; active = well fitted inhibition curve with a large enough effect in the polarisation, with a control signal flat, not every such curve was filed as active; inconclusive = small, poorly fitted or top-dose-only effect, or effect the other way, or a change in a side signal; inactive = no such curve, though single readings can be large or run the other way; the % refers to the polarisation; note: potency is the fitted concentration of half-maximal effect
Target sequence (Q13526 whole entry, looked up): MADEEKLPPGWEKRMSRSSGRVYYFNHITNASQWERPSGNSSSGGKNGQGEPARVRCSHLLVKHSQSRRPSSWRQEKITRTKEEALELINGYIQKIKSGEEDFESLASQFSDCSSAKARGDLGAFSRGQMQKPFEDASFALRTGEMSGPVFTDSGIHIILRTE
Tb PFK inh: qHTS Assay to Find Inhibitors of T. brucei phosphofructokinase; Potency, µM (top dose mostly 57.5 µM), inactives show at the highest dose activity, negative = inhibition, hits mostly inhibitors; ATP-dependent 6-phosphofructokinase (Trypanosoma brucei brucei), O15648; T. brucei PFK, ADP-Glo luminescence; AID 485367, 2010; hit rate 0.17% among 330,000;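 note: potency is the fitted concentration of half-maximal effect; 0% = uninhibited 1x PFK enzyme wells and -100% = no-enzyme wells; nearly all actives have a fitted effect of over 60% in size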
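Luminescent ADP detection (ADP-Glo, two-step: ATP depletion then ADP-to-ATP conversion for luciferase) reported PFK activity after 45 min room-temperature reaction of 1.25 nM enzyme with 0.5 mM F6P and 0.1 mM ATP at pH 8.0.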
PI4K2A inh: qHTS for small molecular inhibitors of PI4K2A. activity change, negative = inhibition, % at 76.9 µM. purified PI4K2A, ADP-Glo luminescence, 1 h; active compounds read low. Phosphatidylinositol 4-kinase type 2-alpha (Homo sapiens), Q9BTU6. hit rate 0.13% among 420,000; in the data active = activity change below about -50%; inconclusive = mostly about -30% to -49%;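 note: -100% = wells without enzyme as full effect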
Target sequence (Q9BTU6 whole entry, looked up): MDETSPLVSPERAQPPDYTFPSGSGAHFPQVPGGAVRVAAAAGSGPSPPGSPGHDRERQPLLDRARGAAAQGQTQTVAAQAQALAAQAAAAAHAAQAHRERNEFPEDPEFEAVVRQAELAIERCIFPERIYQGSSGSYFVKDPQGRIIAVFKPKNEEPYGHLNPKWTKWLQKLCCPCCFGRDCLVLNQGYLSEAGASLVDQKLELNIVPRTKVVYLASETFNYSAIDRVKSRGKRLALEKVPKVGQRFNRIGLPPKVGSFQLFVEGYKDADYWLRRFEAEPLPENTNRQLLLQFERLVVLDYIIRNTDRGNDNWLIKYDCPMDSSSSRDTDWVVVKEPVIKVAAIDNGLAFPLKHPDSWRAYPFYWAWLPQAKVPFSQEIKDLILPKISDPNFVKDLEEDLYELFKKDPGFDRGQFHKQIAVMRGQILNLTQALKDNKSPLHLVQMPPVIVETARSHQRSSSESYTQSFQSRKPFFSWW
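PI4K2A activity was measured by ADP-Glo luminescence: enzyme (4 ug/mL stock) and phosphatidylinositol (1.2 mM stock) in Tris pH 7.5/MgCl2/EGTA/Triton X-100 buffer were reacted with ATP (300 microM stock) for one hour at ambient temperature.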
PI5P4Ka inh: qHTS for Inhibitors of phosphatidylinositol 5-phosphate 4-kinase (PI5P4K). PI5P4Kalpha enzyme, ADP-Glo luminescence, 60 min; active compounds read low. AID 652105, 2013. max response, %. Phosphatidylinositol 5-phosphate 4-kinase type-2 alpha (Homo sapiens), P48426. hit rate 1.2% among 330,000; active = max response of -50% or lower; inconclusive = between -30% and -50%; inactive = -30% or higher; note: value at the top dose of about 77 µM
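Controls without substrate or without enzyme flank wells where PI5P4Kalpha converts substrate using 5 microM ATP (final). Incubation lasts 60 minutes at room temperature; ADP formed is read by ADP-Glo luminescence.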
Tb PGK inh: qHTS Assay to Find Inhibitors of Phosphoglycerate Kinase. PGK/GAPDH coupled, Kinase-Glo luminescence, 60 min. Potency, µM (series often up to 57.5 µM), for inactives: top-dose activity change, negative = inhibition, hits mostly inhibitors. hit rate 0.043% among 380,000. AID 602233, 2012; note: potency is the fitted concentration of half-maximal effect; nearly all actives have a fitted effect of over 60% in size
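Luminescent ATP detection (Kinase-Glo Plus) follows a 60-minute room-temperature incubation, with wells lacking PGK as controls. Buffer: 100 mM TEA (pH 7.6), 5 mM MgCl2, 0.01% Tween-20. Coupling enzyme GAPDH (100 nM final) supplies unstable 1,3-BPG in-well.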
An asterisk follows results filed as active; ! = a repeat was not active. This excerpt belongs to a sample that is enriched for hits. Unless noted, calls come from the whole dose curve; as a rule, active = well fitted curve in the direction sought with a large enough effect; inconclusive = small, poorly fitted or top-dose-only effect, or another doubt; inactive = no such curve, though single readings can be large; an effect the other way counts as inactive or inconclusive. Unless noted, % is set by controls: 0 for no effect and ±100 for the full control effect.

Cc1[nH][nH]c(=O)c1C(c1ccc(-c2ccc(C(=O)O)cc2)o1)c1c(C)[nH][nH]c1=O was read as Pin1 inh -11%, Tb PFK inh inconclusive, PI4K2A inh -55*, PI5P4Ka inh inconclusive and Tb PGK inh -4%.
For O=C(O)c1ccc2c(c1)S(=O)(=O)c1ccccc1C2=O the results were Pin1 inh 2%, Tb PFK inh 3%, PI4K2A inh 0 and PI5P4Ka inh -74*.
CCCc1ccc(C(=O)O/N=C(\N)c2ccccn2)cc1 was read as Pin1 inh -3%, Tb PFK inh -28%, PI4K2A inh -85*, PI5P4Ka inh -65* and Tb PGK inh inconclusive.
Cn1c(CSCc2ccccc2)nnc1SCC(=O)Nc1ccc(C(=O)O)cc1 was read as Pin1 inh -2%, Tb PFK inh -6%, PI4K2A inh -5, PI5P4Ka inh -73* and Tb PGK inh inactive.
Cc1nc(C)c(-c2csc(Nc3ccc(O)cc3C)n2)s1 was read as Pin1 inh -1%, Tb PFK inh 1%, PI4K2A inh 4, PI5P4Ka inh -3 and Tb PGK inh -8%.
Oc1[nH]c2ccc(Br)cc2c1N=NC(=S)N1CCOCC1 was read as Pin1 inh inconclusive, Tb PFK inh inconclusive, PI4K2A inh 16, PI5P4Ka inh -54* and Tb PGK inh 4%.
O=C(c1ccccc1O)N(Cc1ccco1)Cc1cccs1 was read as Pin1 inh -16%.
Screening COc1ccc([S+](=O)([O-])N2CCN([S+](=O)([O-])c3ccc4c(c3)OCCO4)CC2)c(OC)c1 returned Pin1 inh 23%.
Screening CN(C)c1ccc(C=c2c3ccccc3n3c2cc(-c2ccccc2)[n+]3C)cc1 returned Pin1 inh inconclusive, PI4K2A inh inconclusive, PI5P4Ka inh -51* and Tb PGK inh -16%.
`COc1c(CC=C(C)C)cc(C2CC(=O)c3c(O)cc(O)cc3O2)c(CC=C(C)C)c1O` (stereo not given) gave Pin1 inh -5%, PI4K2A inh -9, PI5P4Ka inh -12 and Tb PGK inh -16%.
For O=c1c2ccccc2sn1-c1ccccc1F the results were PI4K2A inh -17, PI5P4Ka inh -106* and Tb PGK inh 4%.
Screening O=C(CSc1ncnc2sc3c(c12)CCCC3)Nc1ccc(Oc2ccccc2)cc1 returned PI4K2A inh -3.
Screening Cc1ccc(Nc2n[nH]c(=S)s2)c(C)c1 returned PI4K2A inh 0, PI5P4Ka inh -88* and Tb PGK inh -3%.
`Cc1occc1C(=O)N/N=C/c1ccc2c(c1)OCO2` gave Pin1 inh 2%, Tb PFK inh inconclusive, PI4K2A inh -65*, PI5P4Ka inh -54* and Tb PGK inh inconclusive.
Screening Cc1ccc(CN2CCCCC(NC(=O)Nc3cccc(F)c3)C2=O)cc1 (stereo not given) returned PI4K2A inh 4.
For O=C1/C(=C\c2ccco2)SC(=S)N1Cc1ccccc1 the results were Pin1 inh 2%, Tb PFK inh -8%, PI4K2A inh 1, PI5P4Ka inh -16 and Tb PGK inh -2%.
Screening O=C(/C=C/c1ccco1)N1CCc2ccccc21 returned Pin1 inh -1%, Tb PFK inh -20%, PI4K2A inh -53*, PI5P4Ka inh inconclusive and Tb PGK inh inconclusive.
For CCCSc1ccc2nc(-c3ccccc3)cn2c1 the results were Pin1 inh 5%, Tb PFK inh -15%, PI4K2A inh -68*, PI5P4Ka inh -14 and Tb PGK inh inconclusive.
COc1cccc(-n2c(SCc3cc(=O)oc4cc(O)c(O)cc34)nc3ccccc3c2=O)c1 was read as Pin1 inh inconclusive, Tb PFK inh -20%, PI4K2A inh -5, PI5P4Ka inh -61* and Tb PGK inh inconclusive.
Screening COc1cccc(/C=C/c2[nH]c(=O)[nH]c(=O)c2[N+](=O)[O-])c1O returned Pin1 inh -1%, Tb PFK inh 20%, PI4K2A inh -9, PI5P4Ka inh -90* and Tb PGK inh 0%.
For CCOC(=O)C1=C(CC)Nc2ccccc2N=C1NC(=O)c1ccc(S(=O)(=O)N2CCOCC2)cc1 the results were Pin1 inh 8%, Tb PFK inh 4%, PI4K2A inh 1, PI5P4Ka inh 4 and Tb PGK inh inactive.
`COC(=O)[C@@]12CCCCC=C1N(CCc1ccc(Cl)cc1)C(=O)[C@H]2CC(=O)NCC1CCCCC1` gave PI4K2A inh -3.
COc1ccc(-c2nc3ccccc3c(=O)n2Cc2ccccc2)cc1OCc1ccc(NC(C)=O)cc1 was read as Pin1 inh 13%.
COc1ccc(C(=O)N(Cc2ccccc2)Cc2ccccc2)c(O)c1 was read as Pin1 inh -2%.
For COc1ccc(NC(=O)c2cc([N+](=O)[O-])ccc2O)cc1 the results were Pin1 inh -9%, Tb PFK inh -6%, PI4K2A inh -63*, PI5P4Ka inh -26 and Tb PGK inh inconclusive.
Screening CN(C)/C=C1\C(=O)N(c2ccc([N+](=O)[O-])cc2)N=C1c1ccccc1 returned Pin1 inh -13%, Tb PFK inh -4%, PI4K2A inh -51*, PI5P4Ka inh 7 and Tb PGK inh -2%.
For CC(C)c1ccc(Nc2n[nH]c(=S)s2)cc1 the results were PI4K2A inh 0 and PI5P4Ka inh -65*.

High-throughput results deposited in PubChem BioAssay by National Center for Advancing Translational Sciences (NCATS).
